According to PubChem BioAssay (NCATS):
Results filed as inconclusive are left out. Calls of active or inactive are those of the source. Calls follow the shape of the dose curve; as a rule, active = well fitted curve in the direction sought with a large enough effect; inconclusive = small, poorly fitted or top-dose-only effect, or another doubt; inactive = no such curve, though single readings can be large; an effect the other way counts as inactive or inconclusive.

Key:
[1] = Primary redox qHTS assay for identification of artifact compounds. (AID 1845223)
Procedure, shortened: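 Redox-cycling detection via DTT (250 uM final) oxidation coupled to Amplex Red (25 uM)/HRP (250 mU/mL) in HBSS. 15 min preincubation plus 30 min after DTT, room temperature. Ex/Em 525/598 nm; 4-parameter Hill fit against DMSO and 10 uM DA3003.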

[2] = Quantitative High-Throughput drug screen in 47 multiple myeloma cell lines against the NCATS MIPE library collection: FR4_PLB cell viability assay (AID 1918924; also: nearly all actives have a fitted effect of over 35% in size; also: potency is read from the fitted curve at half-maximal effect)
Procedure, shortened: (§1)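 Myeloma cells (500 per well) were exposed to MIPE 4.0 compounds by pin transfer and incubated 48 hours at 37C, 5% CO2. Viability was read as ATP by CellTiter-Glo luminescence, normalised to DMSO (100%) and media-only (0%) wells.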

[3] = Quantitative High-Throughput drug screen in 47 multiple myeloma cell lines against the NCATS MIPE library collection: Delta47_JCRB cell viability assay (AID 1918925; also: nearly all actives have a fitted effect of over 45% in size; also: potency is read from the fitted curve at half-maximal effect)
Procedure, shortened: (§2)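 qHTS of the MIPE 4.0 collection: 500 myeloma cells/well, 48 h drug exposure at 37C in 5% CO2, then CellTiter-Glo for 5 min at room temperature before luminescence reading.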

[4] = Quantitative High-Throughput drug screen in 47 multiple myeloma cell lines against the NCATS MIPE library collection: AMO1_DSMZ cell viability assay (AID 1918927; also: nearly all actives have a fitted effect of over 30% in size; also: potency is read from the fitted curve at half-maximal effect)
Procedure, shortened: as §2

[5] = Quantitative High-Throughput drug screen in 47 multiple myeloma cell lines against the NCATS MIPE library collection: Karpas620_DSMZ cell viability assay (AID 1918959); also: nearly all actives have a fitted effect of over 30% in size; also: potency is read from the fitted curve at half-maximal effect
Procedure, shortened: as §1

[6] = Quantitative High-Throughput drug screen in 47 multiple myeloma cell lines against the NCATS MIPE library collection: KMM1_JCRB cell viability assay (AID 1918960); also: nearly all actives have a fitted effect of over 30% in size; also: potency is read from the fitted curve at half-maximal effect
Procedure, shortened: (§3)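 Cell viability inhibition in this qHTS is measured via ATP content (CellTiter-Glo) after 48 h drug exposure at 37 °C. Wells hold 500 cells; DMSO-treated wells define 100% and medium-only wells 0%.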

[7] = Quantitative High-Throughput drug screen in 47 multiple myeloma cell lines against the NCATS MIPE library collection: Karpas417_ECACC cell viability assay (AID 1918961); conditions: Karpas417 myeloma viability, CellTiter-Glo ATP luminescence, 48 h; viability (% of DMSO): at 45.8 µM (top of the series); also: potency is read from the fitted curve at half-maximal effect
Procedure, shortened: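 CellTiter-Glo ATP luminescence gave viability after 48 h compound treatment at 37C of 500 multiple myeloma cells per well. Normalisation used DMSO-only wells as 100% and media-only wells as 0% viability; primary qHTS of approved and investigational drugs.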

[8] = Quantitative High-Throughput drug screen in 47 multiple myeloma cell lines against the NCATS MIPE library collection: EJM_DSMZ cell viability assay (AID 1918926; also: nearly all actives have a fitted effect of over 30% in size; also: potency is read from the fitted curve at half-maximal effect)
Procedure, shortened: as §2

[9] = Quantitative High-Throughput drug screen in 47 multiple myeloma cell lines against the NCATS MIPE library collection: ARP1_JJKsccF8 cell viability assay (AID 1918928; also: nearly all actives have a fitted effect of over 40% in size; also: potency is read from the fitted curve at half-maximal effect)
Procedure, shortened: as §3

[10] = Quantitative High-Throughput drug screen in 47 multiple myeloma cell lines against the NCATS MIPE library collection: ARD_JJKsccE7 cell viability assay (AID 1918929; also: potency is read from the fitted curve at half-maximal effect)
Procedure, shortened: as §2

Which results are given for `Cc1c(C)n(Cc2ccc(-c3ccccc3C(=O)O)cc2)c2ccc(C(=O)N[C@@H](C)c3ccc([N+](=O)[O-])cc3)cc12`?
Potency [1]: inactive; Potency [2]: inactive; Potency [3]: 23500 nM (active); Potency [4]: 118 nM (active); Potency [5]: 93.5 nM (active); Potency [6]: 935 nM (active); Potency [7]: 18.7 nM (active)

With `Cc1cnc(Nc2ccc(F)cc2Cl)nc1-c1c[nH]c(C(=O)N[C@H](CO)c2cccc(Cl)c2)c1` as the compound, how does the Potency [1] read?
The Potency was “inactive”.

And the Potency [3]?
Its Potency is 7430 nM (active).

What about the Potency [8] of the same compound?
The Potency was 23500 nM (active).

What about the Potency [4] of the same compound?
The Potency was 4180 nM (active).

And the Potency [9]?
Its Potency is 23500 nM (active).

What about the Potency [10] of the same compound?
Its Potency is 14800 nM (active).

And the Potency [5]?
Its Potency is 1050 nM (active).

And the Potency [6]?
Its Potency is 7430 nM (active).

Which Potency [1] does the source give for `CN(C)c1nc(Cc2ccc(NC(=O)c3ccc4ccccc4c3)cc2)nc(Cl)c1CC(=O)O` here?
Its Potency is “inactive”.

What about the Potency [2] of the same compound?
The Potency was “inactive”.

What about the Potency [3] of the same compound?
The Potency was “inactive”.

And the Potency [9]?
Its Potency is “inactive”.

What about the Potency [10] of the same compound?
Its Potency is “inactive”.

And the Potency [5]?
Its Potency is “inactive”.

With `Cc1c(Cn2c(C)nc3c(C(=O)O)cc(N4CCOCC4)cc32)cccc1C(F)(F)F` as the compound, how does the Potency [1] read?
Its Potency is “inactive”.

What about the Potency [2] of the same compound?
The Potency was 5900 nM (active).

What about the Potency [3] of the same compound?
Its Potency is 5900 nM (active).

And the Potency [4]?
Its Potency is 14800 nM (active).

And the Potency [10]?
The Potency was “inactive”.

What about the Potency [5] of the same compound?
The Potency was “inactive”.

What about the Potency [6] of the same compound?
The Potency was 20900 nM (active).

Which results are given for `C1Cc2[nH]nc(-c3nn[nH]n3)c2C1`?
Potency [1]: inactive; Potency [2]: inactive; Potency [4]: inactive; Potency [5]: inactive; Potency [6]: inactive

With `NC(=O)Nc1cc(-c2cccc(F)c2)sc1C(=O)N[C@H]1CCCNC1` as the compound, how does the Potency [1] read?
Its Potency is “inactive”.

And the Potency [3]?
Its Potency is 105 nM (active).

What about the Potency [8] of the same compound?
The Potency was 296 nM (active).

And the Potency [4]?
Its Potency is 662 nM (active).

What about the Potency [9] of the same compound?
Its Potency is 3720 nM (active).

What about the Potency [10] of the same compound?
The Potency was 526 nM (active).

And the Potency [5]?
The Potency was 3720 nM (active).

And the Potency [6]?
The Potency was 187 nM (active).

And the Potency [7]?
Its Potency is 83.3 nM (active).

Which results are given for `COc1cc2c(Nc3ccc(NC(=O)c4ccccc4)cc3)ncnc2cc1OCCCN1CCOCC1`?
Potency [1]: inactive; Potency [3]: 8330 nM (active); Potency [9]: 20900 nM (active); Potency [5]: inactive; Potency [6]: 6620 nM (active); viability (% of DMSO) [7]: 112% (active)

What does the source list for `CNC(=O)c1ccc(-c2cnc3ncc(Cc4ccc5ncccc5c4)n3n2)cc1F`?
Potency [1]: inactive; Potency [4]: inactive; Potency [5]: inactive; Potency [6]: inactive

Which Potency [1] does the source give for `CC1(C)CCC(c2ccc(Cl)cc2)=C(CN2CCN(c3ccc(C(=O)NS(=O)(=O)c4ccc(N[C@H](CCN5CCOCC5)CSc5ccccc5)c(S(=O)(=O)C(F)(F)F)c4)cc3)CC2)C1` here?
The Potency was “inactive”.

What about the Potency [3] of the same compound?
The Potency was 7430 nM (active).

What about the Potency [4] of the same compound?
The Potency was 3720 nM (active).

And the Potency [9]?
Its Potency is 13200 nM (active).

What about the Potency [10] of the same compound?
The Potency was 2640 nM (active).

And the Potency [5]?
The Potency was 18.7 nM (active).

What about the Potency [6] of the same compound?
The Potency was 1870 nM (active).

With `Cc1ccc(NC(=O)C2(c3ccc4c(c3)OC(F)(F)O4)CC2)nc1-c1cccc(C(=O)O)c1` as the compound, how does the Potency [1] read?
Its Potency is “inactive”.

What about the Potency [3] of the same compound?
Its Potency is 52.6 nM (active).

And the Potency [4]?
The Potency was 52.6 nM (active).

And the Potency [9]?
The Potency was 26.4 nM (active).

And the Potency [10]?
Its Potency is 46.9 nM (active).

And the Potency [5]?
Its Potency is 166 nM (active).

And the Potency [6]?
The Potency was 59 nM (active).

What about the Potency [7] of the same compound?
The Potency was 46.9 nM (active).

For `NC(=O)c1cccc2cn(-c3ccc([C@@H]4CCCNC4)cc3)nc12`, which Potency [1] is on record?
Its Potency is “inactive”.

And the Potency [8]?
The Potency was “inactive”.

What about the viability (% of DMSO) [7] of the same compound?
The viability (% of DMSO) was 72.2% (active).

For `C[C@]12CC[C@H](O)CC1=CCC1C2CC[C@]2(C)C(n3cnc4ccccc43)=CCC12` (stereo partly drawn), which Potency [1] is on record?
Its Potency is “inactive”.

And the Potency [4]?
Its Potency is “inactive”.

And the Potency [10]?
Its Potency is “inactive”.

What about the Potency [5] of the same compound?
Its Potency is “inactive”.

And the Potency [6]?
The Potency was “inactive”.

What about the viability (% of DMSO) [7] of the same compound?
The viability (% of DMSO) was 109% (active).

Which results are given for `CC1(C)CC(=O)c2c(C(F)(F)F)nn(-c3ccc(C(N)=O)c(NC4CCC(OC(=O)CN)CC4)c3)c2C1` (stereo not drawn)?
Potency [1]: inactive; Potency [3]: 166 nM (active); Potency [4]: 148 nM (active); Potency [9]: 235 nM (active); Potency [10]: 93.5 nM (active); Potency [5]: 264 nM (active); Potency [6]: 132 nM (active)

Which Potency [1] does the source give for `O=C(Nc1ncc(-c2cc(C(F)F)nn2-c2c(Cl)cccc2Cl)s1)C1CC1` here?
Its Potency is “inactive”.

What about the Potency [3] of the same compound?
Its Potency is 332 nM (active).

And the Potency [8]?
Its Potency is 209 nM (active).

What about the Potency [4] of the same compound?
The Potency was 235 nM (active).

What about the Potency [9] of the same compound?
The Potency was 418 nM (active).

What about the Potency [10] of the same compound?
The Potency was 296 nM (active).

And the Potency [6]?
Its Potency is 264 nM (active).

With `Cc1c(CN2CCN(S(C)(=O)=O)CC2)sc2c(N3CCOCC3)nc(-c3cnc(N)nc3)nc12` as the compound, how does the Potency [1] read?
Its Potency is “inactive”.

What about the Potency [3] of the same compound?
The Potency was 10.5 nM (active).

What about the Potency [4] of the same compound?
Its Potency is 93.5 nM (active).

And the Potency [9]?
The Potency was 8.3 nM (active).

What about the Potency [5] of the same compound?
Its Potency is 66.2 nM (active).

Which Potency [1] does the source give for `Clc1cccc(-c2nnnn2Cc2cccnc2)c1Cl` here?
The Potency was “inactive”.

And the Potency [8]?
Its Potency is “inactive”.

And the Potency [4]?
The Potency was “inactive”.

And the Potency [9]?
The Potency was “inactive”.

And the Potency [10]?
Its Potency is “inactive”.

And the Potency [5]?
Its Potency is “inactive”.

What about the Potency [6] of the same compound?
Its Potency is “inactive”.

For `CCCNC(=O)Nc1ccc(Oc2ncnc3cc(OC)c(OC)cc23)cc1Cl`, which Potency [1] is on record?
The Potency was “inactive”.

And the Potency [3]?
Its Potency is “inactive”.

What about the Potency [8] of the same compound?
The Potency was “inactive”.

And the Potency [4]?
The Potency was “inactive”.

And the Potency [9]?
The Potency was “inactive”.

What about the Potency [5] of the same compound?
The Potency was “inactive”.

Which results are given for `COc1cccc(-c2ccc(NC(=O)C3=C(C(=O)O)CCC3)c(F)c2)c1`?
Potency [1]: inactive; Potency [3]: inactive; Potency [4]: 6620 nM (active); Potency [9]: 16600 nM (active); Potency [5]: inactive

For `CC(=O)Nc1sc2c(c1-c1nc3ccccc3s1)CNC2`, which Potency [1] is on record?
The Potency was “inactive”.

And the Potency [3]?
The Potency was 16600 nM (active).

What about the Potency [9] of the same compound?
The Potency was 11800 nM (active).

What about the Potency [5] of the same compound?
Its Potency is “inactive”.

What about the Potency [6] of the same compound?
Its Potency is “inactive”.

Which Potency [1] does the source give for `Cc1ccc(C(=O)Nc2cccc(C(F)(F)F)c2)cc1-c1ccc2nc(NCCN3CCOCC3)ncc2c1` here?
The Potency was “inactive”.

And the Potency [3]?
Its Potency is 13200 nM (active).

And the Potency [8]?
Its Potency is 16600 nM (active).

And the Potency [4]?
Its Potency is 3720 nM (active).

What about the Potency [9] of the same compound?
Its Potency is 8330 nM (active).

And the Potency [10]?
The Potency was 2640 nM (active).

What about the Potency [5] of the same compound?
The Potency was 2640 nM (active).

And the Potency [7]?
Its Potency is 1180 nM (active).

Which Potency [1] does the source give for `C[C@@H]1COC(Nc2ccc3ncnc(Nc4ccc(OCc5nccs5)c(Cl)c4)c3c2)=N1` here?
The Potency was “inactive”.

What about the Potency [3] of the same compound?
Its Potency is 2640 nM (active).

And the Potency [8]?
The Potency was 1050 nM (active).

And the Potency [4]?
The Potency was 4690 nM (active).

And the Potency [10]?
Its Potency is 4180 nM (active).

What about the Potency [5] of the same compound?
Its Potency is 14800 nM (active).

And the Potency [6]?
The Potency was 10500 nM (active).
